Test results taken from PMC5540273 (PLoS ONE, 2017).

test system: BMX; conditions: concentration: 1 μM,replicates: in singlicate; n = 1
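Further: KINOMEscan kinase panel screen.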

Row | Structure (SMILES) | %Inh [%]
1 | CS(=O)c1ccc(-c2coc3ccc(-c4n[nH]c(=O)o4)cc23)cc1 (centres unmarked) | 0
2 | O=C(Nc1cccc(Oc2ccc3nccn3n2)c1)Nc1cccc(C(F)(F)F)c1 | 0
3 | CCNCC(Cc1ccccc1)NC(=O)c1cc(Br)c(-c2ccnc3[nH]ccc23)s1.Cl.Cl (centres unmarked) [GSK1383280] | 3
4 | COC(=O)Nc1nc2cc(Oc3ccc(NC(=O)Nc4cc(C(F)(F)F)ccc4Cl)cc3)ccc2[nH]1.Cl [GW697465] | 95.2
5 | COc1cc2nccc(Nc3ccc(Oc4ccccc4)cc3)c2cc1OC.Cl [GI261656] | 36
6 | Cc1ccc2c(-c3ccnc(Nc4ccc(C(F)(F)F)cc4)n3)cnn2n1 [GW819776] | 0
7 | O=C(Nc1ccccc1)c1cccc(Oc2ccc3nccn3n2)c1 | 17
8 | C[C@@H](Oc1cc(-n2cnc3cc(-c4ccncc4)ccc32)sc1C(N)=O)c1ccccc1Cl [GSK479719] | 18
9 | CS(=O)(=O)Nc1ccc(-c2ccnc3[nH]ccc23)cc1 [GSK993273] | 0
10 | NC(=O)c1ccc(-c2cc3ncnc(SCC(=O)O)c3s2)cc1 | 15
11 | CN(c1ccc2c(c1)nc(NCc1ccc(F)cc1)n2C)c1ccnc(Nc2ccc(CS(C)(=O)=O)cc2)n1.Cl [GW813244] | 16
12 | Cn1ccc2ncnc(Oc3ccc(NC(=O)Nc4cccc(C(F)(F)F)c4)c(F)c3)c21 | 1
13 | CCOC(=O)N1CCC(n2cnc(-c3ccc(F)cc3)c2-c2ccnc(N)n2)CC1 [SB-219952] | 13
14 | Cc1cccc2c(-c3ccncc3)c(-c3ccc(F)cc3)nn12.Cl [GW461487] | 15
15 | N#Cc1cccc(C(=O)NC2CCN(c3ccnc(Nc4ccc(F)cc4)n3)C2)c1 (centres unmarked) [GSK1379708] | 6
16 | Cc1n[nH]c2cc(Nc3ccnc(Nc4cccc(CN5CCOCC5)c4)n3)ccc12 [GW682569] | 11
17 | Cn1cc(-c2cccc3c(N)c(C(N)=O)nnc23)cn1 | 15
18 | Nc1nccc(-c2ccc3c(N)n[nH]c3c2)n1 [GSK1034945] | 0
19 | C[C@@H]1CNc2c(sc3ccc4nc(-c5ccc(O)cc5)ccc4c23)C(=O)N1 | 14

Row | Structure (SMILES) | %Inh [%]
20 | COc1cccc(C2=C(Nc3cccc(Cl)c3)C(=O)NC2=O)c1 [SB-341556] | 24
21 | CCn1c(-c2nonc2N)nc2cncc(Br)c21 [SB-738004] | 27
22 | COc1cc2c(Nc3ccc(NC(=O)c4ccccc4)cc3)ncnc2cc1OCCCN1CCOCC1 [GSK301329] | 7
23 | O=C1NCCc2[nH]c(-c3ccncc3)cc21 | 35
24 | Cc1ccc(Nc2ccnc(Nc3ccc4c(c3)CS(=O)(=O)C4)n2)cc1O.Cl [GW579362] | 80
25 | O=C(Nc1n[nH]c2cc(-c3ccco3)ccc12)C1CC1 [SB-737447] | 0
26 | CN(c1cccc(CNc2nc(Nc3ccc4c(c3)CC(=O)N4)ncc2C(F)(F)F)c1)S(C)(=O)=O | 18
27 | Cc1ccc(C(=O)Nc2ccc(Oc3ccc4nc(NC(=O)C5CC5)cn4c3)c(F)c2)c(=O)n1-c1ccccc1 | 73
28 | COC(=O)c1cccc(NC(=O)NC2CCN(c3ccnc(NCc4ccc(F)cc4)n3)CC2)c1 [GSK1379860] | 11
29 | Cl.c1ccc(Oc2ccc(Nc3ccnc4cc(-c5ccc(CN6CCNCC6)o5)ccc34)cc2)nc1 [GW567142] | 4
30 | O=C(NCC1CC1)c1ccc(-c2cc(C(=O)NC3CC3)ccc2F)cc1 [GW810445] | 0
31 | C[C@@H](Oc1cc(-n2cnc3cc(-c4cnn(C)c4)ccc32)sc1C(N)=O)c1ccccc1Cl [GSK580432] | 22
32 | CC(C)c1nc(-c2cccc(NS(=O)(=O)c3ccccc3)c2)c(-c2ccnc(Nc3ccc4c(c3)CN(C)CC4)n2)s1 [GSK1649598] | 96.2
33 | C[C@@H](Oc1cc(-n2cnc3ccc(-c4ccncc4)cc32)sc1C(N)=O)c1ccccc1Cl [GSK483724] | 27
34 | CCn1c(-c2nonc2N)nc2cncc(CNC3CCNCC3)c21.Cl [SB-747651] | 0
35 | CC(C)S(=O)(=O)N1CCN(Cc2ccc3c(c2)nc(NC(=O)c2ccsc2)n3C[C@H](O)c2ccccc2)CC1 [GW635815] | 10
36 | COc1cc(Nc2nccc(N3CCC(NC(=O)c4cccc(C#N)c4)C3)n2)cc(OC)c1OC (centres unmarked) [GSK1379751] | 0
37 | Cc1ccc(CC(=O)N2CCc3cc(-c4cn(C)c5ncnc(N)c45)ccc32)cc1 [GSK2634758] | 12

test system: BRAF; conditions: concentration: 1 μM,replicates: in singlicate; n = 1

Row | Structure (SMILES) | %Inh [%]
38 | CS(=O)c1ccc(-c2coc3ccc(-c4n[nH]c(=O)o4)cc23)cc1 (centres unmarked) | 12
39 | O=C(Nc1cccc(Oc2ccc3nccn3n2)c1)Nc1cccc(C(F)(F)F)c1 | 88
40 | CCNCC(Cc1ccccc1)NC(=O)c1cc(Br)c(-c2ccnc3[nH]ccc23)s1.Cl.Cl (centres unmarked) [GSK1383280] | 0
41 | COC(=O)Nc1nc2cc(Oc3ccc(NC(=O)Nc4cc(C(F)(F)F)ccc4Cl)cc3)ccc2[nH]1.Cl [GW697465] | 41
42 | COc1cc2nccc(Nc3ccc(Oc4ccccc4)cc3)c2cc1OC.Cl [GI261656] | 0
43 | Cc1ccc2c(-c3ccnc(Nc4ccc(C(F)(F)F)cc4)n3)cnn2n1 [GW819776] | 0
44 | O=C(Nc1ccccc1)c1cccc(Oc2ccc3nccn3n2)c1 | 3
45 | C[C@@H](Oc1cc(-n2cnc3cc(-c4ccncc4)ccc32)sc1C(N)=O)c1ccccc1Cl [GSK479719] | 1
46 | CS(=O)(=O)Nc1ccc(-c2ccnc3[nH]ccc23)cc1 [GSK993273] | 0
47 | NC(=O)c1ccc(-c2cc3ncnc(SCC(=O)O)c3s2)cc1 | 0
48 | CN(c1ccc2c(c1)nc(NCc1ccc(F)cc1)n2C)c1ccnc(Nc2ccc(CS(C)(=O)=O)cc2)n1.Cl [GW813244] | 96.8
49 | Cn1ccc2ncnc(Oc3ccc(NC(=O)Nc4cccc(C(F)(F)F)c4)c(F)c3)c21 | 62
50 | CCOC(=O)N1CCC(n2cnc(-c3ccc(F)cc3)c2-c2ccnc(N)n2)CC1 [SB-219952] | 14
51 | Cc1cccc2c(-c3ccncc3)c(-c3ccc(F)cc3)nn12.Cl [GW461487] | 14
52 | N#Cc1cccc(C(=O)NC2CCN(c3ccnc(Nc4ccc(F)cc4)n3)C2)c1 (centres unmarked) [GSK1379708] | 0
53 | Cc1n[nH]c2cc(Nc3ccnc(Nc4cccc(CN5CCOCC5)c4)n3)ccc12 [GW682569] | 0
54 | Cn1cc(-c2cccc3c(N)c(C(N)=O)nnc23)cn1 | 30
55 | Nc1nccc(-c2ccc3c(N)n[nH]c3c2)n1 [GSK1034945] | 0
56 | C[C@@H]1CNc2c(sc3ccc4nc(-c5ccc(O)cc5)ccc4c23)C(=O)N1 | 0

Row | Structure (SMILES) | %Inh [%]
57 | COc1cccc(C2=C(Nc3cccc(Cl)c3)C(=O)NC2=O)c1 [SB-341556] | 0
58 | CCn1c(-c2nonc2N)nc2cncc(Br)c21 [SB-738004] | 0
59 | COc1cc2c(Nc3ccc(NC(=O)c4ccccc4)cc3)ncnc2cc1OCCCN1CCOCC1 [GSK301329] | 0
60 | O=C1NCCc2[nH]c(-c3ccncc3)cc21 | 0
61 | Cc1ccc(Nc2ccnc(Nc3ccc4c(c3)CS(=O)(=O)C4)n2)cc1O.Cl [GW579362] | 77
62 | O=C(Nc1n[nH]c2cc(-c3ccco3)ccc12)C1CC1 [SB-737447] | 0
63 | CN(c1cccc(CNc2nc(Nc3ccc4c(c3)CC(=O)N4)ncc2C(F)(F)F)c1)S(C)(=O)=O | 0
64 | Cc1ccc(C(=O)Nc2ccc(Oc3ccc4nc(NC(=O)C5CC5)cn4c3)c(F)c2)c(=O)n1-c1ccccc1 | 57
65 | COC(=O)c1cccc(NC(=O)NC2CCN(c3ccnc(NCc4ccc(F)cc4)n3)CC2)c1 [GSK1379860] | 2
66 | Cl.c1ccc(Oc2ccc(Nc3ccnc4cc(-c5ccc(CN6CCNCC6)o5)ccc34)cc2)nc1 [GW567142] | 0
67 | O=C(NCC1CC1)c1ccc(-c2cc(C(=O)NC3CC3)ccc2F)cc1 [GW810445] | 0
68 | C[C@@H](Oc1cc(-n2cnc3cc(-c4cnn(C)c4)ccc32)sc1C(N)=O)c1ccccc1Cl [GSK580432] | 0
69 | CC(C)c1nc(-c2cccc(NS(=O)(=O)c3ccccc3)c2)c(-c2ccnc(Nc3ccc4c(c3)CN(C)CC4)n2)s1 [GSK1649598] | 99.9
70 | C[C@@H](Oc1cc(-n2cnc3ccc(-c4ccncc4)cc32)sc1C(N)=O)c1ccccc1Cl [GSK483724] | 8
71 | CCn1c(-c2nonc2N)nc2cncc(CNC3CCNCC3)c21.Cl [SB-747651] | 10
72 | CC(C)S(=O)(=O)N1CCN(Cc2ccc3c(c2)nc(NC(=O)c2ccsc2)n3C[C@H](O)c2ccccc2)CC1 [GW635815] | 0
73 | COc1cc(Nc2nccc(N3CCC(NC(=O)c4cccc(C#N)c4)C3)n2)cc(OC)c1OC (centres unmarked) [GSK1379751] | 0
74 | Cc1ccc(CC(=O)N2CCc3cc(-c4cn(C)c5ncnc(N)c45)ccc32)cc1 [GSK2634758] | 0
